Laboratory results: PubChem BioAssay
Values without a mark were called inactive. The source made the active and inactive calls. How the calls were made is not given here.

Target: L-lactate dehydrogenase (Plasmodium falciparum (isolate CDC / Honduras)) (UniProt Q27743)
Test: PfLDH activity inhibition – cell lysate, 3D7 strain, counter-screen for P. falciparum growth inhibition project (AID 2304);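 further: 0% = vehicle and 100% = reference inhibitor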
Details: P. falciparum 3D7 crude extract, LDH APAD/NBT absorbance; at 2 µM; hits give high values

Chain of L-lactate dehydrogenase (Plasmodium falciparum (isolate CDC / Honduras)) (Q27743 whole entry, looked up): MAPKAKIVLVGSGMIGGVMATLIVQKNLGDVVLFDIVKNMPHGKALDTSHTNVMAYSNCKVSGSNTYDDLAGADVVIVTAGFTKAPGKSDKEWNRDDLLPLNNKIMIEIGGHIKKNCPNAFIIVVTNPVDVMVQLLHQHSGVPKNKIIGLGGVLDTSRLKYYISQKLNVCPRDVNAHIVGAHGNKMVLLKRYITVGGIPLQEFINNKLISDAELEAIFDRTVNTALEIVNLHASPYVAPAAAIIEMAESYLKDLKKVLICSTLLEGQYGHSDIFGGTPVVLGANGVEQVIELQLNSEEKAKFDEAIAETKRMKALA

SMILES	inhibition [%]
CCN(CC)S(=O)(=O)c1ccc(C(C)NC(=O)c2ccccc2COc2ccccc2)cc1 (stereo unspecified)	4
Cc1ccc(NC(=O)c2cccc(N3CCN(c4ccncc4)CC3)c2)cc1F	-1
Cc1cc2nc(NC3=NC4(c5ccccn5)N=C(Nc5nc6cc(C)c(C)cc6[nH]5)NC4(c4ccccn4)N3)[nH]c2cc1C (stereo unspecified)	-2
CCN(CC)S(=O)(=O)c1ccc(C(=O)Oc2ccccc2N(Cc2ccc(OC)cc2)C2=NS(=O)(=O)c3ccccc32)cc1	-3
O=C(NC1CCN(Cc2ccsc2)CC1)c1ccc(-c2cccc(C(F)(F)F)c2)s1	-2
O=[N+]([O-])c1ccc2nc(Nc3ccc(Cl)c(Cl)c3)c(Nc3ccc(Cl)c(Cl)c3)nc2c1	3
Cc1cnc(CCNC(=O)c2cc(-c3ccc(Cl)cc3)cs2)[nH]1	4
Cc1cc(C(=O)CN2C(=O)NC3(CCOc4ccccc43)C2=O)c(C)n1Cc1ccc(F)cc1 (stereo unspecified)	0
COc1cc2nc(N3CCN(c4nc(N)c5cc(OC)c(OC)cc5n4)CC3)nc(N)c2cc1OC	-4
CS(=O)(=O)Nc1ccc(-c2ccc3ccnc(N)c3c2)cc1	-3
COc1cc(CNCCCNc2nc3ccsc3c(=O)[nH]2)c2[nH]cc(Cl)c2c1	2
CN1CCC(c2c[nH]c3ccc(NC(=O)Nc4ccc(-c5ccncc5)cc4Cl)cc23)CC1	7
NC1CCN(c2nc(NCCc3ccc(O)cc3)nc(NCc3ccccc3-c3ccc(C(F)(F)F)cc3)n2)CC1	1
CN1CCCN(Cc2ccc(-c3cccc(NC(=O)c4cccc(Cl)c4)c3)cc2)CC1	-3
Cc1cc(NC(=O)c2coc3cc(F)c(N4C[C@@H](C)N(C)[C@@H](C)C4)cc23)ccc1-n1ccnc1	-3
Oc1ccc(CCNc2nc(NCc3cccc(OCc4cccc(F)c4)c3)nc(N3CCNCC3)n2)cc1	-3
Nc1nc(N)c2c(ccc3c2ccn3Cc2ccc(F)cc2)n1	1
Cc1[nH]c(C)c(C(F)(F)F)c(=O)c1-c1ccc(Oc2ccc(OC(F)(F)F)cc2)cc1	-6
COc1ccc2ccc(F)c(CC(=O)N3CCOC(CNCc4cccc(-c5ccc(F)cc5)n4)C3)c2n1 (stereo unspecified)	6
C[C@@H](CC1CCCCC1)OC(=O)N(C)[C@H]1CCN(C#N)C1	-6
O=C(Nc1ccc(O)c(-c2nc3ccccc3[nH]2)c1)c1ccc([N+](=O)[O-])cc1	-6
CN1CCc2cc(Br)c(O)cc2C1Cc1ccccc1Cl (stereo unspecified)	-2
O=S(=O)(Nc1ccc2nccc(N3CCNCC3)c2c1)c1ccc2c(Cl)cccc2c1	-2
CCC(C)c1ccc(NC(=O)Nc2ccc(Cn3ncc(N4CCCNCC4)c(Cl)c3=O)cc2)cc1 (stereo unspecified)	-2
COc1cc(-n2cnc3cc(-c4ccc([N+](=O)[O-])cc4)sc3c2=O)ccc1OCCN1CCCC1	-4
C[C@H](N[C@H]1CCCc2c1[nH]c1ccc(Br)cc21)c1ccccc1	4

System: not listed separately
Test: inhibition of 3D7 malaria parasite growth – strain 3D7 (AID 2306);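 further: 0% = DMSO wells and 100% = chloroquine plus artemisinin control wells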
Details: P. falciparum 3D7 erythrocytic growth, LDH absorbance, 72 h; at 2 µM; hits give high values

SMILES	growth inhibition
COc1c(CNCCCCCCNCc2cc(Cl)c3ccccc3c2OC)cc(Cl)c2ccccc12	96% (active)
CCCc1cc(OC)c(CC2c3cccc(O)c3CCN2C)cc1OC (stereo unspecified)	100% (active)
CCOc1ccccc1CNc1nccc(NCc2ccccc2OC)n1	87% (active)
OCc1ccc2nc3c(cc2c1)-c1cccc2cccc-3c12	96% (active)
COc1ccc2ncc(F)c(CCN3CCC(NCc4cc5c(cn4)OCCS5)CC3)c2c1	89% (active)
CN1CCN(c2ccnc3ccc(NC(=O)Nc4ccc(Cl)c(Cl)c4)cc23)CC1	97% (active)
CCN(CC)CCOc1ccc(C(O)(C#CC(O)(c2ccc(Br)cc2)c2ccc(OCCN(CC)CC)cc2)c2ccc(Br)cc2)cc1 (stereo unspecified)	99% (active)
CC(=O)Nc1cccc(C(=O)Nc2ccc(-c3cccc(-c4nc5c(C)cccc5[nH]4)c3)cc2)c1	100% (active)
Cn1cncc1C(=O)Nc1cccc(-c2csc(-c3nc4ccccc4[nH]3)c2)c1	102% (active)
OCCN1CCN(c2nc(Nc3cccc(F)c3)c3cnn(-c4ccccc4)c3n2)CC1	100% (active)
Cc1cccc2[nH]c(-c3cccc(-c4ccc(NC(=O)COC(C)C)cc4)c3)nc12	82% (active)
CN(C)CCC1CCCc2ccc(NC(=O)Nc3cccc(Cl)c3Cl)cc21 (stereo unspecified)	93% (active)
FC(F)(F)c1ccc2nc(-c3ccc(-c4cccc(CNCc5cnn(-c6ccccc6)n5)c4)s3)[nH]c2c1	101% (active)
O=C(NCCCN1CCOCC1)c1csc(Nc2ccc(Cl)c(Cl)c2)n1	92% (active)
CCN(CC)S(=O)(=O)c1ccc(C(C)NC(=O)c2ccccc2COc2ccccc2)cc1 (stereo unspecified)	100% (active)
Cc1ccc(NC(=O)c2cccc(N3CCN(c4ccncc4)CC3)c2)cc1F	101% (active)
Cc1cc2nc(NC3=NC4(c5ccccn5)N=C(Nc5nc6cc(C)c(C)cc6[nH]5)NC4(c4ccccn4)N3)[nH]c2cc1C (stereo unspecified)	87% (active)
CCN(CC)S(=O)(=O)c1ccc(C(=O)Oc2ccccc2N(Cc2ccc(OC)cc2)C2=NS(=O)(=O)c3ccccc32)cc1	98% (active)
O=C(NC1CCN(Cc2ccsc2)CC1)c1ccc(-c2cccc(C(F)(F)F)c2)s1	88% (active)
O=[N+]([O-])c1ccc2nc(Nc3ccc(Cl)c(Cl)c3)c(Nc3ccc(Cl)c(Cl)c3)nc2c1	101% (active)

SMILES	growth inhibition
Cc1cnc(CCNC(=O)c2cc(-c3ccc(Cl)cc3)cs2)[nH]1	101% (active)
Cc1cc(C(=O)CN2C(=O)NC3(CCOc4ccccc43)C2=O)c(C)n1Cc1ccc(F)cc1 (stereo unspecified)	95% (active)
COc1cc2nc(N3CCN(c4nc(N)c5cc(OC)c(OC)cc5n4)CC3)nc(N)c2cc1OC	101% (active)
CS(=O)(=O)Nc1ccc(-c2ccc3ccnc(N)c3c2)cc1	85% (active)
COc1cc(CNCCCNc2nc3ccsc3c(=O)[nH]2)c2[nH]cc(Cl)c2c1	96% (active)
CN1CCC(c2c[nH]c3ccc(NC(=O)Nc4ccc(-c5ccncc5)cc4Cl)cc23)CC1	100% (active)
NC1CCN(c2nc(NCCc3ccc(O)cc3)nc(NCc3ccccc3-c3ccc(C(F)(F)F)cc3)n2)CC1	100% (active)
CN1CCCN(Cc2ccc(-c3cccc(NC(=O)c4cccc(Cl)c4)c3)cc2)CC1	100% (active)
Cc1cc(NC(=O)c2coc3cc(F)c(N4C[C@@H](C)N(C)[C@@H](C)C4)cc23)ccc1-n1ccnc1	96% (active)
Oc1ccc(CCNc2nc(NCc3cccc(OCc4cccc(F)c4)c3)nc(N3CCNCC3)n2)cc1	86% (active)
Nc1nc(N)c2c(ccc3c2ccn3Cc2ccc(F)cc2)n1	97% (active)
Cc1[nH]c(C)c(C(F)(F)F)c(=O)c1-c1ccc(Oc2ccc(OC(F)(F)F)cc2)cc1	97% (active)
COc1ccc2ccc(F)c(CC(=O)N3CCOC(CNCc4cccc(-c5ccc(F)cc5)n4)C3)c2n1 (stereo unspecified)	92% (active)
C[C@@H](CC1CCCCC1)OC(=O)N(C)[C@H]1CCN(C#N)C1	84% (active)
O=C(Nc1ccc(O)c(-c2nc3ccccc3[nH]2)c1)c1ccc([N+](=O)[O-])cc1	97% (active)
CN1CCc2cc(Br)c(O)cc2C1Cc1ccccc1Cl (stereo unspecified)	98% (active)
O=S(=O)(Nc1ccc2nccc(N3CCNCC3)c2c1)c1ccc2c(Cl)cccc2c1	100% (active)
CCC(C)c1ccc(NC(=O)Nc2ccc(Cn3ncc(N4CCCNCC4)c(Cl)c3=O)cc2)cc1 (stereo unspecified)	83% (active)
COc1cc(-n2cnc3cc(-c4ccc([N+](=O)[O-])cc4)sc3c2=O)ccc1OCCN1CCCC1	97% (active)
C[C@H](N[C@H]1CCCc2c1[nH]c1ccc(Br)cc21)c1ccccc1	96% (active)
